Results reported in PubChem BioAssay (NCATS).
Records with an inconclusive call do not appear. A call without a number means that no potency is given here. The source made the active and inactive calls. Calls follow the shape of the dose curve; as a rule, active = well fitted inhibition curve with a large enough effect; inconclusive = small, poorly fitted or top-dose-only effect; inactive = no such curve, though single readings can be large or run the other way.

molecular target: Retinal dehydrogenase 2 (Homo sapiens) (UniProt O94788); test: qHTS for Inhibitors of the Aldehyde Dehydrogenase Family (ALDH1A2) Confirmation screens (AID 2061314); conditions: ALDH1A2 enzyme inhibition qHTS confirmation; series mostly up to 45.9 µM; also: nearly all actives have a fitted effect of over 65% in size
Potency is read from the fitted curve at half-maximal effect.

| Compound | Potency |
| --- | --- |
| O=C(CC1N=C2c3ccccc3N=C(SCc3cccc(F)c3)N2C1=O)NCc1cccs1 (stereo not given) | inactive |
| COCCNC(=O)CNC(=O)c1ccc(-c2cccc(C(F)(F)F)c2)cc1 | inactive |
| CCN(C(=O)c1sc2nc3n(c(=O)c2c1C)CCCCC3)c1ccccc1F | inactive |
| Cc1ccccc1NC(=O)CSc1nc2ccccc2c2nc(CCn3cncc3C)nn12 | inactive |
| COC(=O)c1cc(C)nc2c1c(=O)nc(SCc1ccccc1C)n2C1CC1 | inactive |
| Cc1ccc(S(=O)(=O)N2CCC(C(=O)Nc3ccc(Oc4ccccc4)cc3)CC2)cc1 | inactive |
| Cn1cc(S(=O)(=O)N2CCCCC2)cc1C(=O)Nc1ccc(OC(F)(F)F)cc1 | inactive |
| CCN(CC)S(=O)(=O)c1ccc2c(c1)N(CC(=O)N1CCN(c3cccc(C(F)(F)F)c3)CC1)C(=O)CO2 | inactive |
| CCOCc1cc(CN2CCN(c3cccc(C(F)(F)F)c3)CC2)c(O)c2ncccc12 | inactive |
| COc1ccc(OC)c(S(=O)(=O)Nc2ccc3[nH]c(=O)[nH]c3c2)c1 | inactive |
| CCOc1ccc(C(=O)Nc2ccc(NC(=O)c3ccccc3)cc2)cc1Br | inactive |
| Cc1cccc(-c2nc3c(cnn3-c3ccccc3)c(=O)n2-c2ccc(Br)cc2)c1 | inactive |
| COc1ccc(NC(=O)CN2C(=O)COc3ccc(S(=O)(=O)N4CCOCC4)cc32)cc1 | inactive |
| COc1ccccc1Cc1nc2ccccc2nc1SCC(=O)Nc1c(C)cccc1C | inactive |
| CCc1c(-c2ccccc2)nc2ccccc2c1C(=O)NC(C)c1ccccc1 (stereo not given) | inactive |
| O=C(CN(Cc1cccc2ccccc12)C1CC1)Nc1ccc(N2CCOCC2)cc1 | 11.3 µM (active) |
| O=C(Nc1ccc(O)cc1)c1cccc(S(=O)(=O)N2CCOCC2)c1 | inactive |
| COc1ccccc1C(=O)Nc1cc(-c2cccc(Br)c2)nn1-c1ccccc1 | inactive |
| COc1cc(C(=O)NCC(c2ccco2)S(=O)(=O)c2ccccc2)cc(OC)c1OC (stereo not given) | inactive |
| O=C(NCC(=O)N1CCOCC1)c1ccc(-c2cccc(C(F)(F)F)c2)cc1 | inactive |

| Compound | Potency |
| --- | --- |
| O=C(NCCOc1ccccc1)[C@@H]1C[C@@H](c2ccc(F)cc2)N([S+](=O)([O-])c2ccccc2)C1 | inactive |
| CCOc1ccc(C(=O)N(Cc2ccc(C(C)C)cc2)Cc2ccco2)cc1 | inactive |
| CC(=O)c1ccc(NC(=O)CCc2c(C)nn(-c3ccc4nnc(C)n4n3)c2C)cc1 | inactive |
| COc1ccc(C(CNC(=O)c2cccc([N+](=O)[O-])c2)N2CCOCC2)cc1 (stereo not given) | inactive |
| CN(Cc1ccccc1C(F)(F)F)C(=O)c1ccc(Cl)nc1 | inactive |
| CCn1cc(C(=O)N(C)c2cc(C)ccc2C)c2cc(OC)c(OC)cc2c1=O | inactive |
| CC(C)OCCCn1c(SCc2ccccc2Cl)nc2c(sc3ccccc32)c1=O | inactive |
| CCCCOc1cccc(C(=O)Nc2cc(NC(=O)c3ccco3)ccc2OC)c1 | inactive |
| CN1C(=O)c2cccn2CC1CNC(=O)c1cccc2nccnc12 (stereo not given) | inactive |
| CNC(=O)c1cc(C)nc2onc(C3CCCN3C(=O)c3ccccc3)c12 (stereo not given) | inactive |
| Nc1c(-c2ccncc2)cc[nH]c1=O | 0.634 µM (active) |
| Cc1ccc(CCNC(=O)c2c(C)oc3nc(C)nc(N4CCOCC4)c23)cc1 | inactive |
| COc1ccc(-c2cc(C(=O)NCCc3ccc(OC)c(OC)c3)c3ccccc3n2)cc1 | inactive |
| Cc1ccc2cccc(NC(=O)COc3ccccc3[N+](=O)[O-])c2n1 | inactive |
| COc1cc2nc(NC(=O)c3ccc(S(=O)(=O)N4CCOCC4)cc3)sc2cc1OC | inactive |
| Cc1ccc(-n2c(-c3cccc(C)c3)nc3c(cnn3-c3ccccc3)c2=O)cc1 | inactive |
| COc1cccc(-n2c(SCc3ccccc3C)nc3c([nH]c4ccccc43)c2=O)c1 | inactive |
| COC(=O)c1ccccc1NC(=O)CCCS(=O)(=O)c1nc(-c2ccccc2OC)cc(C(F)(F)F)n1 | inactive |
| CCOC(=O)c1ccccc1NC(=O)c1cnc(N2CCOCC2)c2ccccc12 | inactive |
| Cc1noc(Nc2sc3c(c2-c2nc4ccccc4s2)CCNC3)n1 | 25.2 µM (active) |
